# Bioassay records as filed in PubChem BioAssay.
# Only some compounds are listed: those with a hit (about 9.2% of all), similar ones and a draw of the others.
# HPGD block: HPGD (human) dehydrogenase inhibition | P15428 | purified HPGD, NADH fluorescence kinetic, PGE2 substrate | Potency, µM, for inactives: at the highest dose activity change, negative = inhibition, hits mostly inhibitors | hit rate 4.3% among 150,000; note: % is set by controls: 0 for no effect and ±100 for the full control effect
#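 20 nM HPGD preincubated 15 min at room temperature with compound in 50 mM Tris-HCl pH 8, 0.01% Tween 20. Started with 1 mM NAD+ and 30 uM prostaglandin E2; NADH fluorescence (360/450 nm) read 5 times over 30-s intervals, last minus first.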
# ALDH1A1 inh: blocks purified human ALDH1A1 activity | Purified ALDH1A1, NADH fluorescence, propionaldehyde substrate | AID 1030 | P00352 | hit rate 7.3% among 220,000 | Potency, µM (top dose mostly 75.3 µM), for inactives: top-dose activity, negative = inhibition, usual class: inhibitors;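 note: plate controls were no enzyme wells and a reference inhibitor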
# Target sequence (P00352 whole entry, looked up): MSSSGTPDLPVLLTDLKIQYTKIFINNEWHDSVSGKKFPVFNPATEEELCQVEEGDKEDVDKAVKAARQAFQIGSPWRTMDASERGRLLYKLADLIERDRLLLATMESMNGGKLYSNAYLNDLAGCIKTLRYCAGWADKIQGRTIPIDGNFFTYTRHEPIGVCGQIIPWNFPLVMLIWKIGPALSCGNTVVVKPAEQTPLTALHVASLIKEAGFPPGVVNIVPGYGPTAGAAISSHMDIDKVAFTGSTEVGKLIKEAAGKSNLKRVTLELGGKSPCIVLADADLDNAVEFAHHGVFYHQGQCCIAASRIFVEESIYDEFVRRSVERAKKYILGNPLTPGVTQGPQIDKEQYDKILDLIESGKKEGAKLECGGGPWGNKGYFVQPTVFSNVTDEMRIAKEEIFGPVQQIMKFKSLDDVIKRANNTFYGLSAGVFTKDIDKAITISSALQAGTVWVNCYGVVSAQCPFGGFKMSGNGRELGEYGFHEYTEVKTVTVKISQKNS
# LMNA splice mod: LMNA splicing modulation; HeLa LMNA splicing GFP/RFP minigene ratio, 48 h; Potency, µM (titrated, usually from 46.1 µM), for the others: top-dose ratio change, negative = inhibition, hits mostly inhibitors; hit rate 0.01% among 200,000; AID 1487; active = well fitted inhibition curve with a large enough effect in the signal ratio, with a control signal flat, not every such curve was filed as active; inconclusive = small, poorly fitted or top-dose-only effect, or effect the other way, or a change in a side signal; the % refers to the signal ratio; note: % is set by controls: 0 for no effect and ±100 for the full control effect
#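 Read-out is the ratio of GFP to DsRed2 object intensity, acquired by 488 nm laser-scanning cytometry on HeLa lamin A-EGFP minigene reporter cells. Compound incubation 48 hrs at 37 °C in Opti-MEM with 2% FBS; DMSO 0.5% final.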
# JMJD2E inh: JMJD2E (human) inhibition; AID 2147; hit rate 1.6% among 230,000; B2RXH2; Potency, µM (highest dose often 57.1 µM), inactives show at the highest dose activity change, negative = inhibition, hits mostly inhibitors; JMJD2E catalytic domain, FDH-coupled NADH fluorescence (FDH is formaldehyde dehydrogenase);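 note: 0% = wells with enzyme and -100% = buffer wells without enzyme; nearly all actives have a fitted effect of over 50% in size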
# HttQ103 aggreg: inhibitors of mutant huntingtin aggregate formation in PC12 cells; Potency, µM (doses to about 46.1 µM), without a hit: at the top dose activity change, negative = inhibition, most hits filed as inhibitors; PC12 HttQ103-GFP aggregates, Acumen cytometry, 40 h; hit rate 1.1% among 220,000; active = well fitted curve in the direction sought with a large enough effect; inconclusive = small, poorly fitted or top-dose-only effect, or another doubt; inactive = no such curve, though single readings can be large; an effect the other way counts as inactive or inconclusive; note: % is set by controls: 0 for no effect and ±100 for the full control effect; nearly all actives have a fitted effect of over 60% in size
#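 Aggregate formation scored by laser-scanning cytometer (488 excitation, 500–530 emission) in lysed PC12 cells expressing Q103-GFP after 100 nM tebufenozide induction; library tested in dose series, with ATPLite reagent added in the multiplex.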
# HTT cytoprotect: cytoprotection in Huntington HTT-Q103 PC12 cell model | PC12 HTT-Q103 induced, cytoprotection, ATP luminescence, 40 h | Potency, µM (series often up to 56.4 µM), inactives show cytoprotection (ATP increase), hits mostly activators | hit rate 0.14% among 230,000 | AID 1471; active = well fitted curve in the direction sought with a large enough effect; inconclusive = small, poorly fitted or top-dose-only effect, or another doubt; inactive = no such curve, though single readings can be large; an effect the other way counts as inactive or inconclusive; note: % of control where 0% means no effect; nearly all actives have a fitted effect of over 45% in size
#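 PC12 cells with ecdysone-inducible HTT exon 1 Q103-GFP, induced with 100 nM tebufenozide and co-treated with library compounds in a dose series (1536-well, 1500 cells/well). Cytoprotection read as ATP content by ATPlite luminescence.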
# Active calls of the source: *; ? = inconclusive; . = no result shown; ! = not active in a repeat; [ ] = dose if it differs, or a comment. Unless noted, calls come from the whole dose curve; as a rule, active = well fitted inhibition curve with a large enough effect (not every such curve was filed as active); inconclusive = small, poorly fitted or top-dose-only effect, or another doubt; inactive = no such curve, though single readings can be large or run the other way. Potency is the fitted concentration of half-maximal effect.
SMILES,HPGD block,ALDH1A1 inh,LMNA splice mod,JMJD2E inh,HttQ103 aggreg,HTT cytoprotect
CCn1c(O)c(/C=C/C=C/C=Nc2ccccc2)sc1=S,.,?,19%[46 µM],4%,.,.
O=C(Nc1nnc(-c2ccc(F)cc2)o1)c1cccc([N+](=O)[O-])c1,.,5%,?,?,5.6µM*,-83%
CSc1nc(-c2ccco2)nn1C(=O)c1cccs1,?,?,4%,4%,4%,6%
O=C(NC1CCCc2ccccc21)C1CCN(c2c3c(nc4ncnn24)CCC3)CC1 (stereo unspecified),-9%,12%,2%,-10%,-17%,5%
Cc1cccc(CN2C(=O)CCSc3ccc(Cl)cc32)c1,-10%,14µM*,-4%,-4%,-20%,5%
C[C@H]1[C@H]2CC[C@H]3[C@@H]4CC=C5C[C@@H](N(C)C)CC[C@]5(C)[C@H]4CC[C@]23CN1C,-5%,7%,.,3%,.,11%
O=C(CNC(=O)c1ccccc1Cl)OCc1cc(=O)n2nc(C3CC3)sc2n1,.,.,9%[46 µM],.,.,.
COC(=O)c1cc(OC)c(OC)cc1NC(=O)C1CCC(=O)N1S(=O)(=O)c1ccc(C)cc1 (stereo unspecified),-16%,-4%,-4%,?,3.2µM*,-25%
COc1ccc(/C=N/NC(=O)c2cccc([N+](=O)[O-])c2)cc1OS(=O)(=O)c1ccc(C)cc1,-22%,13µM*,17%,4%,-29%,-28%
CCCOc1cccc(-c2cc(C(=O)NN)c3ccccc3n2)c1,-22%,?,?,11µM*,?,.
CN1C(=O)C(Cl)(Cl)C(=O)c2ccccc21,22µM*,0.4µM*,?,?,?,-6%[10 µM]
NCCC[C@@H](CC(=O)N[C@@H]1CCCC[C@H]1C(=O)N[C@H](CC(=O)N[C@@H](CCC(=O)O)CC(=O)O)Cc1c[nH]c2ccccc12)NC(=O)C[C@H](Cc1c[nH]c2ccccc12)NC(=O)[C@@H]1CCCC[C@H]1N,-12%,?,.,?,.,10%[1.9 µM]
COc1ccc(-c2coc3cc(OC)cc(O)c3c2=O)cc1,-18%,-1%,?,0%,13%,-6%
N/C(Cc1cccc2ccccc12)=N\OC(=O)c1cccs1,-10%,5%,8%,2%,6%,19%[10 µM]
CC(C)C[C@@H](CC(=O)N[C@@H](CCC(=O)O)CC(=O)O)NC(=O)[C@@H]1CNCC[C@H]1NC(=O)C[C@@H](NC(=O)C[C@H](Cc1ccccc1)NC(=O)[C@@H]1CCCC[C@H]1N)C(C)C,-8%,-9%,.,-16%,.,5%[1.9 µM]
NC(=S)N=Nc1c(O)n(CCCl)c2ccccc12,.,?,?,-13%,33%,4%
CCc1ccc(C(=O)CSc2n[nH]c(-c3ccncc3)n2)cc1,11µM*,?,?,-3%,?,-35%
COC(=O)[C@@]1(Cc2ccc(OC)cc2)[C@H]2c3cc(C(=O)N(C)C)n(Cc4ccc(C)o4)c3C[C@H]2CN1C(=O)c1ccccc1,25µM*,?,.,?,.,22%
O=S(=O)(Nc1ccc(Cl)cn1)c1cccc(S(=O)(=O)c2ccccc2)c1,.,20µM*,.,-22%,-3%[9.22 µM],1%[10 µM]
Cn1c(=O)n(C)c2cc(NC(=O)CCl)ccc21,-13%,0.71µM*,?,-20%,?,-88%
COc1ccc(N(CC(=O)NCCSCc2ccco2)S(=O)(=O)c2ccc(C)cc2)cc1,.,20µM*,4%[46 µM],-7%,20%[9.22 µM],5%[10 µM]
Cn1nnnc1SCC(=O)Nc1ccccc1-c1ccccc1,-3%,13µM*,6%,0%,-6%,1%
COC(=O)C1CCN(Cc2cn(-c3ccccc3)nc2-c2ccc3c(c2)OCO3)CC1,.,?,1%[46 µM],?,0%[9.22 µM],13%[10 µM]
NC(=O)c1cc(N)ccc1N1CCCC1,-12%,-3%,-3%,?,23%,-33%
CCOc1ccc(C(=O)NCCc2csc(-c3cccc(C)c3)n2)cc1,.,.,-6%[46 µM],.,.,.
CCC1CCCCN1C(=O)C1CC(c2cc(Cl)c(OC)cc2OC)=NO1 (stereo unspecified),14µM*,?,-8%,-8%,-8%,-4%
CC(=O)Nc1ccc(NC(=O)c2ccc(C3SCC(=O)N3CCc3ccccc3)cc2)cc1 (stereo unspecified),-17%,25µM*,?,-3%,16%,49%[0.074 µM]
O=C(NC(=S)Nc1nc(-c2cccc3ccccc23)cs1)c1cc2ccccc2o1,-13%,20µM*,-10%,8%,?,14%[10 µM]
COc1ccc(-c2cc(C(F)(F)F)n3nc(C(=O)N4CCCC4)cc3n2)cc1,?,?,-2%,-1%,7%,-23%
